TEAD-YAP inh: TEAD-YAP interaction inhibition; 640,000 compounds, 1.4% hits; HEK-TIYL cells, TEAD-Gal4/YAP UAS-luciferase luminescence; inhibition, % at 9.12 µM; in the data active = inhibition above about 32%
FBW7 activator: activators of human E3 ligase FBW7; Q969H0; AlphaScreen FBW7–phospho-cyclin E peptide binding, activator screen; normalized activity (activation), % at 26.1 µM; 650,000 compounds, 0.13% hits; AID 1259310; in the data active = normalized activity above about 1.9%;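 also: purified mutant Fbw7 with reduced substrate affinity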
Target sequence (Q969H0 whole entry, looked up): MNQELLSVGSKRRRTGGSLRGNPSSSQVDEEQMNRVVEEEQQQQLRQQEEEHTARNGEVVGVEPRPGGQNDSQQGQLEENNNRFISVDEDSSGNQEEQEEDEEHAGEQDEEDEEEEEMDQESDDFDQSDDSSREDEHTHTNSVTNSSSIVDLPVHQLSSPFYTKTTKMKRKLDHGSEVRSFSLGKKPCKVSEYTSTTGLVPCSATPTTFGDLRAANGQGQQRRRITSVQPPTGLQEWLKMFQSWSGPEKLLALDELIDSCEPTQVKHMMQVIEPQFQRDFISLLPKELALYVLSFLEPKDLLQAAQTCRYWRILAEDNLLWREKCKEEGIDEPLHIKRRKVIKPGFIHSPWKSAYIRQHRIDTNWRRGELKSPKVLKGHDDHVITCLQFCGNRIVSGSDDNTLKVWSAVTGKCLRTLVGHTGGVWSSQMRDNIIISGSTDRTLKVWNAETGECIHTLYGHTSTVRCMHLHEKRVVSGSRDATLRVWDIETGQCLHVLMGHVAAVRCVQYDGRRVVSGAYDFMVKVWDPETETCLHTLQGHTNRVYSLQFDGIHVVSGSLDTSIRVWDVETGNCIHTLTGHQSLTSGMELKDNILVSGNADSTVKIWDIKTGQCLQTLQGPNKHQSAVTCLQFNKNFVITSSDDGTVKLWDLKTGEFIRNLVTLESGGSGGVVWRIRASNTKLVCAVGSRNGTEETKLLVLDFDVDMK
GPR151 activ: human GPR151 activation; PathHunter beta-arrestin GPR151 cells, luminescence; 650,000 compounds, 1% hits; activation, % at 11.2 µM; in the data active = activation above about 4.9%
MITF primary: inhibitors of human MITF; 650,000 compounds, 0.91% hits; AlphaScreen MITF homodimerization, bead proximity signal; O75030; inhibition, % at 2.6 µM; in the data active = inhibition above about 50%
Each line names hits and unclear results; the compound was inactive in the other large screens. Sampled rows, rich in hits. Any-hit rate of the full collection: about 3.5%.

O=C(NC1CC1)c1ccc(-c2nc(NCCCN3CCCC3=O)c3ncn(-c4ccccc4)c3n2)cc1	TEAD-YAP inh 64
COc1ccc(/C=C/C(=O)Nc2ccccc2C(=O)O)cc1OC	TEAD-YAP inh 84
Cc1ccc(OCC(=O)Nc2cccc(C(=O)O)c2)cc1	TEAD-YAP inh 69
CC(=O)N(C1=C(N2CCOCC2)C(=O)c2ccccc2C1=O)c1cccc(Cl)c1	none
COc1ccc(OC)c(NC(=O)CSc2nnc(-c3ccccc3)n2-n2cccc2)c1	none
CCCCc1ccc(C(=O)Oc2ccc(-c3ccc(CCC)cn3)cc2)cc1	TEAD-YAP inh 70
CCOC(=O)N(CC#N)c1ccc(C)cc1	none
O=C(Nc1nnc(C2CCCCC2)s1)C1CC1	none
CC(C)c1ccc2oc(-c3cc(N)ccc3O)nc2c1	TEAD-YAP inh 64
O=C(Nc1ccc2c(c1)CN(C1CCSCC1)CC2)C1(c2ccccc2)CC1	none
CCNc1ccc(C(=O)OCC(=O)OC(C)(C)C)cc1[N+](=O)[O-]	none
CC(=O)c1c(-c2ccccc2)[nH]c2ccccc12	TEAD-YAP inh 46
CNC(=O)c1c(NC(=O)c2ccccc2F)sc2c1CCCC2	none
CC1CCN(S(=O)(=O)c2ccc(NC(=O)/C=C/c3ccc4c(c3)OCO4)cc2)CC1	TEAD-YAP inh 44
CCOc1ccc(C(=O)N(Cc2nc(-c3ccc(OC)cc3)no2)C(C)C)cc1OCC	none
O=C(O)C1Nc2c(O)cccc2C2C=CCC12 (centres undefined)	MITF primary 108
Cc1ccc(C(=O)NC(=S)Nc2cccc(C(=O)O)c2)cc1	TEAD-YAP inh 75
CC(=O)c1c(C)oc2c1cc(NS(=O)(=O)c1ccc(Br)cc1)c1ccccc12	TEAD-YAP inh 47.3
COc1cc(Nc2ccn3ncc(-c4ccccc4Cl)c3n2)cc(OC)c1OC	TEAD-YAP inh 36
COc1cc2nc(Nc3cccc(N(C)C)c3)nc(Nc3ccc(N4CCOCC4)cc3)c2cc1OC	none
C=CCn1c(-c2ccc(C)cc2)csc1=Nc1ccc(NC(C)=O)cc1	TEAD-YAP inh 50
c1ccc(CN2CCC(Nc3nc(N4CCC(N5CCOCC5)CC4)nc4c3ncn4-c3ccsc3)CC2)cc1	none
COc1ccc(OCC(=O)Nc2cc(-c3nc4cc(C(C)C)ccc4o3)ccc2Cl)cc1	TEAD-YAP inh 70.0
COc1cc(-c2cccc3cnc(Nc4ccc(-n5cnc(C)n5)cc4)nc23)ccn1	none
COCCCNC(=O)c1ccc(C)c(N2CCCC2=O)c1	none
CC(=O)c1ccc(-c2cc(F)cc3c2OC(CNC(=O)/C=C/c2cccnc2)C3)s1 (centres undefined)	TEAD-YAP inh 33
CCCC(=O)Nc1ccccc1-c1nc2cc3ccccc3cc2[nH]c1=O	TEAD-YAP inh 55
N#CC1=C(N)N2C(=C(C#N)C1c1cccs1)Sc1ccccc12 (centres undefined)	none
O=C1CN(C(=O)COC(=O)c2cc(-c3cccs3)nc3ccccc23)c2ccccc2N1	MITF primary 55.1
Cc1ccc(NC(=O)c2sc3nc(N)c(C#N)cc3c2N)cc1F	FBW7 activator 22
c1cc2c(cc1Nc1nc(N3CCCCC3)nc(N3CCCCC3)n1)OCO2	FBW7 activator 2.2
O=C(N/N=C/c1ccc(O)cc1O)c1ccc(NC(=O)c2ccccc2Cl)cc1	none
COc1ccc(NC(=O)CSc2nnc(NC(=O)C3CCCCC3)s2)cc1OC	none
OCC1CCCN1c1nc(NCCOc2ccccc2)c2[nH]cnc2n1 (centres undefined)	none
Fc1ccccc1-c1cccc2ccc(N3CCNCC3)nc12	none
CC1=C(C(N)=O)C(c2ccc(Br)cc2)n2nnnc2N1 (centres undefined)	none
Cc1cnc(Nc2nc3ccccc3n2C)nc1Nc1ccc2c(c1)OCO2	TEAD-YAP inh 32
CCOc1ccc(C2C=C(c3ccc(Cl)cc3)Nc3ncnn32)cc1OC (centres undefined)	none
COc1ccc(CNC(=O)c2cnn3c2NC(c2ccc(OC)cc2)CC3C(F)(F)F)cc1 (centres undefined)	none
COc1cc(C(=O)OCC(C)=O)ccc1OCc1c(C)noc1C	TEAD-YAP inh 48
CCCCN(C#N)c1nc(N2CCOCC2)nc(N2CCOCC2)n1	none
CCNC(=O)c1ccc(CN2CCN(c3ccccc3)CC2)cc1	none
Cc1cncc2cccc(NC3CCCNC3)c12 (centres undefined)	TEAD-YAP inh 94
CCCNC(=O)c1cc(-c2cccc(O)c2)on1	TEAD-YAP inh 53
COc1ccc2c(c1)CC(c1nc3cc(-c4ccncc4)ccc3c(=O)[nH]1)CO2 (centres undefined)	none
CCCCCCCC(=O)Nc1ccc(C(=O)Nc2ccc(O)c(C(=O)O)c2)cc1	FBW7 activator 4.1

Screening results deposited in PubChem by The Scripps Research Institute Molecular Screening Center.
